The supplement of paper PMC6607015
Counter-ions that a name gives are not always drawn.

Tests used:
Conditions in all cases: compound concentration in added solution (µM; 5 µl added to 20 µl cells): 10; 18 h
A431 [1] = experiment: LBPA endosome anti-LBPA integrated intensity (sum per cell), Z-score; higher = more LBPA staining
Summary of the method: (§1)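 In duplicate 384-well imaging plates, 3,500 HeLa MZ or A431 cells in 20 µl per well were seeded onto 5 µl of 10 µM compound solution. The cells were incubated for 18 h, fixed in 4% PFA and stained with 6C4 anti-LBPA antibody, filipin, propidium iodide and CellTracker green before four 20× images were acquired per well. Values are AcuityXpress-normalised Z-scores of per-cell integrated LBPA or filipin intensity, obtained by MetaXpress segmentation over the whole cell or in LBPA endosomes.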

HeLa MZ [2] = experiment: as above
Summary of the method: as §1

A431 [3] = experiment: whole-cell filipin (free cholesterol) integrated intensity, Z-score; higher = more cholesterol staining
Summary of the method: as §1

HeLa MZ [4] = experiment: as above
Summary of the method: as §1

A431 [5] = experiment: filipin (cholesterol) integrated intensity within LBPA endosomes, Z-score; higher = more cholesterol in LBPA endosomes
Summary of the method: as §1

HeLa MZ [6] = experiment: as above
Summary of the method: as §1

Compound | LBPA endosome anti-LBPA integrated intensity (z-score) (A431 [1]) | LBPA endosome anti-LBPA integrated intensity (z-score) (HeLa MZ [2]) | whole-cell filipin (z-score) (A431 [3]) | whole-cell filipin (z-score) (HeLa MZ [4]) | filipin (z-score) (A431 [5]) | filipin (z-score) (HeLa MZ [6])
CC(NC(C)(C)C)C(=O)c1cccc(Cl)c1 (stereo not drawn) [Bupropion hydrochloride] | -0.577 | -0.652 | -0.448 | -0.134 | -0.453 | -0.438
CCC1(C)CC(=O)NC(=O)C1 [Bemegride] | -0.67 | -1.05 | -0.832 | -0.492 | -0.547 | -0.434
CN(C)C(=O)Oc1cccc([N+](C)(C)C)c1 [Neostigmine bromide] | -0.478 | -0.496 | -0.63 | -0.608 | -0.499 | -0.715
NCCC(O)C(=O)NC1CC(N)C(OC2OC(CN)C(O)[C@H](O)[C@@H]2N)[C@H](OC2O[C@H](CO)[C@@H](O)[C@@H]2O)[C@@H]1O (stereo partly drawn) [Butirosin disulfate salt] | -0.571 | -0.99 | -0.257 | 0.609 | -0.399 | -0.239
C[N+]1(C)CCOC(O)(c2ccc(-c3ccc(C4(O)C[N+](C)(C)CCO4)cc3)cc2)C1 (stereo not drawn) [Hemicholinium bromide] | -0.629 | -1.27 | -0.551 | -0.638 | -0.55 | -0.667
O=P1(N(CCCl)CCCl)NCCCO1 (stereo not drawn) [Cyclophosphamide] | -0.0725 | 1.02 | 0.399 | 0.209 | -0.311 | 0.352
C#C[C@]1(O)CC[C@H]2[C@@H]3CCC4=CC(=O)CCC4=C3C=C[C@@]21CC [Gestrinone] | -0.489 | -0.347 | 0.15 | 0.634 | -0.436 | -0.437
CC1OC(OC2/C=C/C=C/C=C/C=C/CC/C=C/C=C/[C@H](C)[C@@H](O)[C@@H](C)[C@H](C)OC(=O)CC(O)CC(O)CC(O)CCC(O)C(O)C[C@]3(O)CC(O)C(C(=O)O)C(C2)O3)C(O)C(N)C1O (stereo partly drawn) [Nystatine] | -0.00963 | 0.129 | 0.146 | 0.0497 | -0.136 | -0.223
C[C@@H]1CN([C@H]2CC[C@](C#N)(c3ccc(F)cc3)CC2)CC[C@]1(C(=O)O)c1ccccc1 [Levocabastine hydrochloride] | -0.412 | -0.243 | -0.194 | -0.189 | -0.388 | -0.461
CN(C)C(=O)Oc1cc(OC(=O)N(C)C)cc(C(O)CNC(C)(C)C)c1 (stereo not drawn) [Bambuterol hydrochloride] | -0.585 | -0.352 | -0.328 | -0.434 | -0.64 | -0.586
O=c1[nH]c2ccccc2n1CCCN1CCC(n2c(=O)[nH]c3cc(Cl)ccc32)CC1 [Domperidone] | 2.25 | 1.92 | 2.16 | 2.38 | 2.09 | 2.01
O=c1[nH]oc2c1CCNC2 [THIP Hydrochloride] | -0.526 | -1.24 | -0.151 | -1.07 | -0.413 | -0.582
CCC1(c2cccc(O)c2)CCCCN(C)C1 (stereo not drawn) [Meptazinol hydrochloride] | -0.527 | -0.173 | 0.166 | -0.306 | -0.402 | -0.0124
C#C[C@]1(O)CC[C@H]2[C@@H]3CCC4=CC(=O)CC[C@]4(C)[C@H]3CC[C@@]21C [Ethisterone] | -0.369 | -0.214 | -0.635 | -1.08 | -0.449 | -0.685
NC(=O)C[S+]([O-])C(c1ccccc1)c1ccccc1 (stereo not drawn) [Modafinil] | -0.574 | -0.833 | -0.743 | -0.382 | -0.532 | -0.453
CCCC(C)(COC(N)=O)COC(=O)NC(C)C (stereo not drawn) [Carisoprodol] | -0.659 | -0.835 | -0.863 | -0.798 | -0.607 | -0.604
NC(=O)CN1CCCC1=O [Piracetam] | -0.558 | -0.0728 | -0.653 | -0.301 | -0.56 | -0.514
C[C@]12CC[C@@H](O)C[C@H]1CC[C@@H]1[C@@H]2CC[C@]2(C)C(=O)CC[C@@H]12 [3-alpha-Hydroxy-5-beta-androstan-17-one] | -0.153 | 1.16 | 0.209 | 0.519 | -0.175 | -0.161
CC(CCc1ccccc1)NC(C)C(O)c1ccc(O)cc1 (stereo not drawn) [Nylidrin] | 0.233 | 1.33 | 0.218 | -0.109 | -0.121 | 0.184
C[C@]12COC(=O)C[C@@H]1CC[C@@H]1[C@@H]2CC[C@@]2(C)[C@H]1CC[C@]2(C)O [Oxandrolone] | -0.386 | -0.00131 | -0.15 | -0.159 | -0.429 | -0.517
CCOC(=O)c1cncn1[C@H](C)c1ccccc1 [Etomidate] | -0.611 | -1.14 | -0.618 | -0.784 | -0.487 | -0.672
CC[C@@H](CO)NC(=O)[C@@H]1C=C2c3cccc4[nH]cc(c34)C[C@H]2N(C)C1 [Methylergometrine maleate] | -0.539 | -1.25 | -0.649 | -0.308 | -0.495 | -0.637
Oc1ccc2c3c1O[C@H]1[C@@H](O)CC[C@@]4(O)[C@@H](C2)N(CC2CCC2)CC[C@]314 [Nalbuphine hydrochloride] | -0.515 | -0.32 | -0.797 | -0.749 | -0.572 | -0.371
CN1CCN(C(=O)OC2c3nccnc3C(=O)N2c2ccc(Cl)cn2)CC1 (stereo not drawn) [Zopiclone] | -0.313 | -0.4 | -0.601 | -0.164 | -0.406 | -0.296

Compound | LBPA endosome anti-LBPA integrated intensity (z-score) (A431 [1]) | LBPA endosome anti-LBPA integrated intensity (z-score) (HeLa MZ [2]) | whole-cell filipin (z-score) (A431 [3]) | whole-cell filipin (z-score) (HeLa MZ [4]) | filipin (z-score) (A431 [5]) | filipin (z-score) (HeLa MZ [6])
CCC(=O)O[C@@](Cc1ccccc1)(c1ccccc1)[C@@H](C)CN(C)C [Levopropoxyphene napsylate] | -0.308 | -0.465 | 0.489 | 0.709 | 0.194 | -0.129
CNCC(O)c1ccc(O)cc1 (racemic) [(+,-)-Synephrine] | -0.271 | -0.444 | 0.673 | -0.00115 | -0.481 | -0.576
CNC(C)(C)Cc1ccccc1 [Mephentermine hemisulfate] | -0.473 | -0.965 | -0.48 | -0.125 | -0.471 | -0.403
O=C(CCCN1CCC2(CC1)C(=O)NCN2c1ccccc1)c1ccc(F)cc1 [Spiperone] | 1.39 | 1.71 | 1.66 | 1.7 | 1.87 | 2.13
C[C@]12CC[C@H]3[C@@H](CCC4=CC(=O)CC[C@@H]43)[C@@H]1CC[C@@H]2O [Nandrolone] | -0.352 | 0.296 | -0.14 | -0.437 | -0.296 | -0.508
CC[N+]1(C)CCCC(OC(=O)C(O)(c2ccccc2)c2ccccc2)C1 (stereo not drawn) [Pipenzolate bromide] | -0.28 | 0.585 | -0.135 | 0.198 | -0.297 | -0.211
COc1ccc(Cc2nccc3cc(OC)c(OC)cc23)cc1OC [Papaverine hydrochloride] | -0.662 | 0.0558 | -0.685 | -0.814 | -0.607 | -0.356
COc1ccc2c(c1)[C@]13CCCC[C@@H]1[C@H](C2)N(C)CC3 [Dextromethorphan hydrobromide monohydrate] | -0.375 | 0.494 | -0.0383 | 0.286 | -0.149 | 0.237
CNC(=O)Oc1ccc2c(c1)[C@]1(C)CCN(C)[C@@H]1N2C [Eserine sulfate, physostigmine sulfate] | -0.59 | -0.404 | -0.783 | -0.229 | -0.479 | -0.36
CCCCCC[C@H]1C(=O)O[C@H](C)[C@H](NC(=O)c2cccc(NC=O)c2O)C(=O)O[C@@H](C)[C@@H]1OC(=O)CC(C)C [Antimycin A] | -0.868 | -0.65 | -0.217 | -0.804 | -0.854 | -0.994
NCCCNCCSP(=O)(O)O [Amifostine] | -0.621 | -1 | -0.901 | -0.742 | -0.572 | -0.603
CC(O)(CS(=O)(=O)c1ccc(F)cc1)C(=O)Nc1ccc(C#N)c(C(F)(F)F)c1 (stereo not drawn) [Bicalutamide] | -0.376 | -0.104 | -0.0253 | 0.26 | -0.405 | -0.188
CN1[C@@H]2CC[C@H]1C[C@@H](OC(=O)[C@H](CO)c1ccccc1)C2 [Hyoscyamine (L)] | -0.717 | -1.24 | -0.954 | -0.599 | -0.664 | -0.33
COc1ccc(CN2CCNCC2)c(OC)c1OC [Trimetazidine dihydrochloride] | -0.479 | 0.3 | -0.53 | -0.184 | -0.484 | -0.365
CCC1(CC)C(=O)C=CNC1=O [Pyrithyldione] | -0.626 | -1.42 | -0.51 | -0.44 | -0.527 | -0.593
COc1cccc(C2(O)CCCCC2CN(C)C)c1 (stereo not drawn) [Tramadol hydrochloride] | -0.437 | 0.543 | -0.062 | -0.487 | -0.403 | -0.176
C[C@]12Cc3c[nH]nc3C[C@@H]1CC[C@@H]1[C@@H]2CC[C@@]2(C)[C@H]1CC[C@]2(C)O [Stanozolol] | 0.154 | 1.15 | 0.353 | -0.167 | 0.0473 | -0.12
S=C(NC1CCCCC1)N1CCC(c2cnc[nH]2)CC1 [Thioperamide maleate] | 2.17 | 2.24 | -0.0418 | 0.0454 | 0.0582 | 0.431
Cc1cccc(C)c1NC1=NCCCS1 [Xylazine] | -0.493 | 0.606 | -0.691 | -0.725 | -0.524 | -0.0906
CC(=O)OCC(=O)[C@H]1CC[C@H]2[C@@H]3CC[C@H]4C[C@H](O)CC[C@]4(C)[C@H]3C(=O)C[C@]12C [Alfadolone acetate] | 0.719 | 1.43 | 0.996 | 0.815 | 0.478 | 0.736
C[C@]12CC[C@@H](O)C[C@@H]1CC[C@@H]1[C@@H]2CC[C@]2(C)C(=O)CC[C@@H]12 [Androsterone] | -0.387 | -0.552 | -0.613 | -0.395 | -0.241 | -0.291
O=[N+]([O-])c1cc([As](=O)(O)O)ccc1O [Roxarsone] | -0.422 | -1.01 | 0.39 | 0.562 | -0.281 | -0.327
CC(C)c1c(CN(C)C(C)Cc2ccccc2)n(C)n(-c2ccccc2)c1=O (stereo not drawn) [Famprofazone] | -0.355 | -0.241 | -0.228 | -0.336 | -0.4 | -0.445
C[N+]1([O-])[C@@H]2C[C@@H](OC(=O)[C@H](CO)c3ccccc3)C[C@H]1[C@@H]1O[C@@H]12 (stereo partly drawn) [Scopolamin-N-oxide hydrobromide] | -0.692 | -1.8 | -1.01 | -0.711 | -0.67 | -0.618
